This is an account of results in PubChem BioAssay (NCI).

Each structure is given as a SMILES string. “And” between values parts separate entries of the source, which are not always exact repeats. Identical values can stand only once. Compounds without any hit were thinned out: in the full panel of roughly 79,000, 15% have a hit. Where a structure was tested more than once in an assay, its records may differ in their call. The source made the active and inactive calls. Rule as the data show it: active = growth inhibition above about 70%; inactive = the rest.

Assay [1] in a line: NCI Yeast Anticancer Drug Screen. Data for the rad50 strain (AID 155).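 Also: 0% = growth of vehicle-only cultures of the same strain.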 Particulars: S. cerevisiae rad50 strain growth inhibition, stronger effect = higher value. The gist of the method: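 Growth of the mutant yeast was measured after compound exposure and referenced to vehicle-treated cultures.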
Assay [2] is described as follows: NCI Yeast Anticancer Drug Screen. Data for the mec2-1 strain (AID 157). The note with it: S. cerevisiae mec2-1 strain, stronger effect = higher value. In a few lines:
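Each compound was tested on mec2-1 yeast, a strain altered in DNA damage repair or cell cycle control. Growth inhibition is reported relative to vehicle.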

The nature of assay [3]: NCI Yeast Anticancer Drug Screen. Data for the sgs1 mgt1 strain (AID 161).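 Also: 0% = growth of cultures given vehicle only.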 The note with it: S. cerevisiae sgs1 mgt1 strain, stronger effect = higher value. In a few lines:
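Test agents were incubated with a DNA-repair-mutant yeast strain. Growth was then read and compared against vehicle-treated controls.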

Assay [4] can be described thus: NCI Yeast Anticancer Drug Screen. Data for the cln2 rad14 strain (AID 165).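 Also: 0% = growth equal to vehicle treated cultures.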 The note with it: S. cerevisiae cln2 rad14 strain, stronger effect = higher value. The gist of the method:
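Test compounds were added to cln2 rad14 yeast cultures; inhibition of growth was then determined by comparison with vehicle treatment.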

Assay [5] is described as follows: NCI Yeast Anticancer Drug Screen. Data for the bub3 strain (AID 167). Particulars: S. cerevisiae bub3 mutant strain, stronger effect = higher value. In a few lines:
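Whole-cell yeast assay. The mutant strain was incubated with compounds, and growth inhibition was determined by comparison with vehicle-treated cells.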

Assay [6] in a line: NCI Yeast Anticancer Drug Screen. Data for the mlh1 rad18 strain (AID 175). Particulars: S. cerevisiae mlh1 rad18 strain growth inhibition, stronger effect = higher value. The gist of the method: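 Inhibition values reflect reduced growth of mutant yeast versus vehicle-treated controls following compound exposure; the mutations affect DNA damage repair.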
Where [7] appears, read: at 5.0 µM (retest, dose inferred, filed as 0.5).
[8] abbreviates: at 50.0 µM (retest, dose inferred, filed as 5.0).

Turning to `COC(=O)CCCCCCCCC[CH2][Hg][Cl]`, the growth inhibition in assay [1] (setting [7]) is 99% (active); in assay [1] (setting [8]) it was 99% (active); in assay [1] (at 50.0 µM) it was 95% (active); in assay [2] (setting [7]) it was 100% (active); in assay [2] (setting [8]), 99% (active); in assay [2] (at 50.0 µM), 97.5% (active). Besides, the growth inhibition is 99% (active) in assay [3] (setting [7]); 99% (active) in assay [3] (setting [8]); 98% (active) in assay [3] (at 50.0 µM); 99% (active) in assay [4] (setting [7]); 98% (active) in assay [4] (setting [8]); 97.3% (active) in assay [4] (at 50.0 µM). For the same molecule, the growth inhibition in assay [5] (setting [7]) was 99% (active); in assay [5] (setting [8]), 99% (active); in assay [5] (at 50.0 µM), 98.4% (active); in assay [6] (setting [7]) it was 100% (active); in assay [6] (setting [8]), 99% (active); in assay [6] (at 50.0 µM) it was 98.4% (active).

For `CCN(CC)P1(=O)OC(c2ccccc2)=CCN1c1ccc(OC)cc1` (centres undefined), the growth inhibition in assay [1] (setting [7]) is 0% (inactive); in assay [1] (setting [8]), 85% (active); in assay [1] (at 50.0 µM), 97.3% (active); in assay [2] (setting [7]), -1% (inactive); in assay [2] (setting [8]), 82% (active); in assay [2] (at 50.0 µM), 95.3% (active). The growth inhibition in assay [3] (setting [7]) was -24% (inactive); in assay [3] (setting [8]), 95% (active); in assay [3] (at 50.0 µM) it was 97.8% (active); in assay [4] (setting [7]) it was -7% (inactive); in assay [4] (setting [8]) it was 78% (active); in assay [4] (at 50.0 µM) it was 83% (active). The growth inhibition in assay [5] (setting [7]) is 10% (inactive); in assay [5] (setting [8]) it was 91% (active); in assay [5] (at 50.0 µM), 96.2% (active); in assay [6] (setting [7]) it was 2% (inactive); in assay [6] (setting [8]), 91% (active); in assay [6] (at 50.0 µM) it was 96.3% (active).

For the molecule `CC(=O)OCC1OC(OC(C)C)[CH]([Hg][S]Cc2ccccc2)C(OC(C)=O)C1OC(C)=O` (centres undefined), the growth inhibition is 99% (active) in assay [1] (setting [7]); 98% (active) in assay [1] (setting [8]); 54.8% (inactive) in assay [1] (at 50.0 µM); 99% (active) in assay [2] (setting [7]); 99% (active) in assay [2] (setting [8]); 57.9% (inactive) in assay [2] (at 50.0 µM). Moreover, the growth inhibition in assay [3] (setting [7]) was 94% (active); in assay [3] (setting [8]), 98% (active); in assay [3] (at 50.0 µM), 44.6% (inactive); in assay [4] (setting [7]), 37% (inactive); in assay [4] (setting [8]) it was 98% (active); in assay [4] (at 50.0 µM), 96.8% (active). In addition, the growth inhibition is 99% (active) in assay [5] (setting [7]); 98% (active) in assay [5] (setting [8]); 98.2% (active) in assay [5] (at 50.0 µM); 99% (active) in assay [6] (setting [7]); 97% (active) in assay [6] (setting [8]); 46.1% (inactive) in assay [6] (at 50.0 µM).

Consider `O=C(N/N=C/c1ccc(F)cc1)c1ccc(N(CCCl)CCCl)cc1`, for which the growth inhibition was -7% (inactive) in assay [1] (setting [7]); -5% (inactive) in assay [1] (setting [8]); 38.9% (inactive) in assay [1] (at 50.0 µM); -12% (inactive) in assay [2] (setting [7]); -11% (inactive) in assay [2] (setting [8]); 18.2% (inactive) in assay [2] (at 50.0 µM). In addition, the growth inhibition in assay [3] (setting [7]) was -20% (inactive); in assay [3] (setting [8]), 2% (inactive); in assay [3] (at 50.0 µM), 56.8% (inactive); in assay [4] (setting [7]) it was -26% (inactive); in assay [4] (setting [8]), -34% (inactive); in assay [4] (at 50.0 µM), 25.2% (inactive). The growth inhibition in assay [5] (setting [7]) is -3% (inactive); in assay [5] (setting [8]), 3% (inactive); in assay [5] (at 50.0 µM), 27.8% (inactive); in assay [6] (setting [7]) it was -3% (inactive); in assay [6] (setting [8]), -8% (inactive); in assay [6] (at 50.0 µM), 59.3% (inactive).

As for `c1ccc(CCNCc2ccccc2)cc1`, the growth inhibition is -2% (inactive) in assay [1] (setting [7]); 3% (inactive) in assay [1] (setting [8]); -2.35% (inactive) and 6.05% (inactive) in assay [1] (at 50.0 µM); -2% (inactive) in assay [2] (setting [7]); 2% (inactive) in assay [2] (setting [8]); 6.45% (inactive) and 3.8% (inactive) in assay [2] (at 50.0 µM). Further, the growth inhibition in assay [3] (setting [7]) is -4% (inactive); in assay [3] (setting [8]), 0% (inactive); in assay [3] (at 50.0 µM), -7.05% (inactive) and -3.9% (inactive); in assay [4] (setting [7]), 0% (inactive); in assay [4] (setting [8]), 4% (inactive); in assay [4] (at 50.0 µM), 54% (inactive) and -3.45% (inactive). In addition, the growth inhibition in assay [5] (setting [7]) is 5% (inactive); in assay [5] (setting [8]), 4% (inactive); in assay [5] (at 50.0 µM), -7.5% (inactive) and 16.1% (inactive); in assay [6] (setting [7]), 3% (inactive); in assay [6] (setting [8]) it was 6% (inactive); in assay [6] (at 50.0 µM) it was 0.4% (inactive) and 3.2% (inactive).

As for `Cc1c([C@H](C)[C@@H]2NC[C@@H](C)C[C@H]2O)ccc2c1C[C@H]1[C@H]2CC=C2C[C@@H](O)CC[C@@]21C`, the growth inhibition in assay [1] (setting [7]) is 10% (inactive) and -5% (inactive); in assay [1] (setting [8]) it was 71% (active) and 36% (inactive); in assay [1] (at 50.0 µM) it was 84.3% (active) and 88.5% (active); in assay [2] (setting [7]), -1% (inactive); in assay [2] (setting [8]), 52% (inactive) and 0% (inactive); in assay [2] (at 50.0 µM), 75.2% (active) and 79.2% (active). Further, the growth inhibition is 7% (inactive) and -12% (inactive) in assay [3] (setting [7]); 85% (active) and 6% (inactive) in assay [3] (setting [8]); 76.8% (active) and 86.2% (active) in assay [3] (at 50.0 µM); -6% (inactive) and -7% (inactive) in assay [4] (setting [7]); 58% (inactive) and 8% (inactive) in assay [4] (setting [8]); 77.3% (active) and 82.8% (active) in assay [4] (at 50.0 µM). Also, the growth inhibition in assay [5] (setting [7]) is 11% (inactive) and -18% (inactive); in assay [5] (setting [8]), 74% (active) and 1% (inactive); in assay [5] (at 50.0 µM) it was 86.2% (active) and 19.4% (inactive); in assay [6] (setting [7]), 2% (inactive) and 0% (inactive); in assay [6] (setting [8]), 59% (inactive) and 40% (inactive); in assay [6] (at 50.0 µM), 85% (active) and 87.5% (active).

Turning to `ClCCN(CCCl)c1ccc(C2N(Cc3ccc(N(CCCl)CCCl)cc3Cl)CCCN2Cc2ccc(N(CCCl)CCCl)cc2Cl)cc1`, the growth inhibition in assay [1] (setting [7]) is 2% (inactive); in assay [1] (setting [8]), 99% (active); in assay [1] (at 50.0 µM), 96.2% (active); in assay [2] (setting [7]), -3% (inactive); in assay [2] (setting [8]) it was 99% (active); in assay [2] (at 50.0 µM), 98.8% (active). Further, the growth inhibition is -1% (inactive) in assay [3] (setting [7]); 99% (active) in assay [3] (setting [8]); 97.5% (active) in assay [3] (at 50.0 µM); -7% (inactive) in assay [4] (setting [7]); 99% (active) in assay [4] (setting [8]); 22.1% (inactive) in assay [4] (at 50.0 µM). In addition, the growth inhibition in assay [5] (setting [7]) is 1% (inactive); in assay [5] (setting [8]) it was 99% (active); in assay [5] (at 50.0 µM) it was 37% (inactive); in assay [6] (setting [7]), 9% (inactive); in assay [6] (setting [8]), 99% (active); in assay [6] (at 50.0 µM) it was 98.2% (active).

For `CC(=O)[O-].[Zn].c1ccc(/C(=N\Nc2ccccn2)c2ccccn2)cc1`, the growth inhibition in assay [1] (setting [7]) was 29% (inactive); in assay [1] (setting [8]) it was 66% (inactive); in assay [1] (at 50.0 µM) it was 41.9% (inactive); in assay [2] (setting [7]), 37% (inactive); in assay [2] (setting [8]) it was 61% (inactive); in assay [2] (at 50.0 µM) it was 9.8% (inactive). For the same molecule, the growth inhibition was 38% (inactive) in assay [3] (setting [7]); 83% (active) in assay [3] (setting [8]); 23.8% (inactive) in assay [3] (at 50.0 µM); 26% (inactive) in assay [4] (setting [7]); 78% (active) in assay [4] (setting [8]); 13.8% (inactive) in assay [4] (at 50.0 µM). The growth inhibition in assay [5] (setting [7]) was 44% (inactive); in assay [5] (setting [8]), 86% (active); in assay [5] (at 50.0 µM) it was 34.6% (inactive); in assay [6] (setting [7]), 36% (inactive); in assay [6] (setting [8]) it was 68% (inactive); in assay [6] (at 50.0 µM) it was 41.1% (inactive).
